# Results as given in PubChem BioAssay (NCI).
# “And” between values parts separate entries of the source, which are not always exact repeats. Equal values may be shown once. The panel holds about 83,000 compounds, 20% with a hit somewhere; the sample as a whole holds those more often.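 Cells were grown in 96-well plates and exposed to the test compound at a single concentration for 48 hours; results are reported as percent growth, with values below 10 considered active.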 The source made the active and inactive calls.
# Tested on: MCF7 breast
# Test: NCI-60 one-dose screen, 48 h (100 = growth as untreated, 0 = no growth, -100 = all killed)
# Settings: 10 µM unless noted
row,Compound,growth
1,O=C(NC1=NC2C=CC([N+](=O)[O-])=CC2S1)C(=O)Nn1c(=S)[nH]c2ccccc2c1=O (stereo not given),52.7% [100 µM] (inactive) and 8.91% [100 µM] (active)
2,Cc1cc(S(=O)(=O)O)c(NC(=O)c2oc3cc(O)ccc3c(=O)c2C)cc1Cl,100% [100 µM] (inactive) and 86.3% [100 µM] (inactive)
3,N#Cc1c(N)oc(-c2cccc([N+](=O)[O-])c2)c1C#N,12.3% [100 µM] (inactive) and -50% [100 µM] (active)
4,COc1ccc2cc(CN3CCC(C4CCNCC4)CC3)ccc2c1,-76.9% [100 µM] (active) and -23.4% [100 µM] (active)
5,Cc1ccc2c(sc(-c3ccc4c(c3)sc(-c3ccc5c(c3)sc(-c3ccc(N(C)C)cc3)[n+]5C)[n+]4C)[n+]2C)c1S(=O)(=O)O (tested in a mixture with another compound),35.5% [100 µM] (inactive) and -81.2% [100 µM] (active)
6,COc1ccc2c(c1)N(C(C)=O)CN1C(=O)CCC21 (stereo not given),86.1% [100 µM] (inactive) and 85.1% [100 µM] (inactive)
7,Cc1cc(N(CCC#N)CCC#N)ccc1/C=N/NC(=O)c1cc(Cl)ccc1O,43.8% [100 µM] (inactive) and 13.1% [100 µM] (inactive)
8,CC1CC(C(=O)OC2OC(COC3OC(CO)C(OC4OC(C)C(O)C(O)C4O)C(O)C3O)C(O)C(O)C2O)C2CCC3(C)C(=CCC4(C)C3CCC3C(C)(CO)C(O)C(O)CC34C)C2C1C (stereo not given),-87.6% [100 µM] (active) and -100% [100 µM] (active)
9,CN(C)c1ccc(/C=N/n2c(-c3ccccc3)nc3ccccc3c2=O)cc1,40.4% [100 µM] (inactive) and 21.1% [100 µM] (inactive)
10,Fc1ccc(Nc2nc(Cl)c3[nH]cnc3n2)cc1Cl,53.5% [100 µM] (inactive) and 7.87% [100 µM] (active)
11,CC1(C)Oc2ccc3c(=O)cc(-c4ccc(F)cc4)oc3c2C1C(=O)O (stereo not given),86.7% [100 µM] (inactive) and 80.6% [100 µM] (inactive)
12,CNc1nc2c(C)ccc3[nH]c(N(C)C)nc3c-2n1,8.99% [100 µM] (active) and 1.25% [100 µM] (active)
13,CCn1c2c(c3ccccc3c1=O)C(=O)c1ccccc1-2,71.7% [100 µM] (inactive) and 21% [100 µM] (inactive)
14,C[C@]12CC[C@@H]3c4ccc(OS(N)(=O)=O)cc4CC[C@H]3[C@@H]1CCC2=O,15.4% [100 µM] (inactive) and 44.8% [100 µM] (inactive)
15,COc1ccc(/C=C2/NC(=S)N=C2Cl)cc1,82% [100 µM] (inactive) and 75% [100 µM] (inactive)
16,COC(=O)c1cc(C#N)[nH]c1-c1ccsc1,9.03% [100 µM] (active) and -89.1% [100 µM] (active)
17,CC(=N\N=C\c1ccccn1)/C(C)=N/N=C/c1ccccn1,76.4% [100 µM] (inactive) and 78.5% [100 µM] (inactive)
18,CC1CC(=O)N(N(C)C)C(C#N)(C#N)C1(C#N)C#N (stereo not given),-67.7% [100 µM] (active) and -85.9% [100 µM] (active)
19,Clc1ccc(C2NN=C3c4ccccc4OCC32)cc1 (stereo not given),-15.5% [100 µM] (active) and -82.5% [100 µM] (active)
20,O=C(Nc1cccc(NC(=O)C(=O)C2CCC3=C(Sc4ccccc4N3)C2=O)n1)C(=O)C1CCC2=C(Sc3ccccc3N2)C1=O (stereo not given),51.4% [100 µM] (inactive) and 4.4% [100 µM] (active)
